Measured values as given in PubChem BioAssay (EPA / NIEHS).
Records with an inconclusive call do not appear. A structure can be active in one record and inactive in another. The source made the active and inactive calls. Rule for the calls, unless noted: active = hit-call score of the fitted dose curve at least 0.9, where 1 is the maximum; inactive = score below 0.9.

How the values were obtained:
[1] = CCTE_Shafer_MEA_acute_AB: CCTE's Alamar Blue Assay for Cytotoxicity in the Neural Acute Assay, Shafer Lab (AID 2284069; active = hit-call score of the fitted dose curve at least 0.9, where 1 is the maximum;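 note: active compounds lower the viability signal compared with DMSO wells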)
Outline: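 Read-out: resazurin fluorescence (ex 544, em 590 nm) after CTB reagent at 1:6 dilution in fresh media. Cells: primary rat cortical neuron networks, DIV 13 or 15, chemically exposed on MEA plates; DMSO as negative control/baseline.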

[2] = CCTE_Shafer_MEA_acute_LDH: CCTE's Lactate Dehydrogenase Assay for Cytotoxicity in the Neural Acute Assay, Shafer Lab (AID 2284086; active = hit-call score of the fitted dose curve at least 0.9, where 1 is the maximum;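 note: active means LDH release rises above DMSO vehicle level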)
Outline: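 Primary rat cortical neurons on 48-well MEA plates, treated on day 13 or 15 post-plating. After the 40-min recording with compound, medium LDH release was read by absorbance at 490 nm. Gain of signal was fitted against DMSO negative control.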

[3] = CCTE_Shafer_MEA_dev_burst_rate: CCTE's Neural Network Formation Assay for Burst Rate, Shafer Lab (AID 2284042);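 for AC50: potency for loss of burst rate below DMSO control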
Outline: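 Rat primary cortical cultures on PEI/laminin MEA; compound from plating, re-dosed at DIV 5, 9 media change. Single-electrode bursts/recording length, well mean of active electrodes; AUC over DIV 5–12 recordings; loss-of-signal vs DMSO.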

[4] = CCTE_Shafer_MEA_dev_bursting_electrodes_number: CCTE's Neural Network Formation Assay for Number of Bursting Electrodes, Shafer Lab (AID 2284043; active = hit-call score of the fitted dose curve at least 0.9, where 1 is the maximum;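 for AC50: potency is for loss of bursting electrodes relative to DMSO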)
Outline: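 Primary rat cortical neurons plated on 16-electrode MEA wells, exposed from day 0 with compound renewed at DIV 5 and 9. Electrodes bursting ≥1 burst per 2 min counted on days 5, 7, 9 and 12; trapezoidal AUC across days, fitted for loss versus DMSO.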

[5] = CCTE_Shafer_MEA_dev_interburst_interval_mean: CCTE's Neural Network Formation Assay for Mean Interburst Interval, Shafer Lab (AID 2284046);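 note: well-mean interburst interval of bursting electrodes as AUC over four recording days; curve fitted for decrease in interburst interval relative to DMSO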
Outline: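 Rat cortical neurons, 1.5 x 10^5 cells/well, 48-well MEA; compound from day 0 through DIV 12, media and treatment renewed DIV 5/9. Recordings DIV 5, 7, 9, 12; well-mean interburst interval → trapezoidal AUC, loss direction vs DMSO.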

[6] = CCTE_Shafer_MEA_dev_inter_network_spike_interval_mean: CCTE's Neural Network Formation Assay for Mean Inter-network Spike Interval, Shafer Lab (AID 2284047);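 for AC50: potency for a decrease in mean inter-network spike interval below DMSO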
Outline: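 Primary rat cortical neurons on PEI-coated 48-well MEAs (16 electrodes/well) were exposed from plating day 0 to DIV 12, with dosing renewed at DIV 5 and 9. Recordings at DIV 5, 7, 9, 12 were collapsed by trapezoidal AUC, loss-of-signal fit vs DMSO.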

[7] = CCTE_Shafer_MEA_dev_spike_duration_mean: CCTE's Neural Network Formation Assay for Mean Spike Duration, Shafer Lab (AID 2284051);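 note: mean network spike duration pooled as area under curve over DIV 5 to 12 recordings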;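 for AC50: potency for a decrease in mean network spike duration versus DMSO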
Outline: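 Rat cortical primary cultures, 48-well MEA (16 electrodes/well); compound from plating, renewed DIV 5, 9. Network spike duration (AxIS adaptive detector) recorded DIV 5/7/9/12, combined as trapezoidal AUC; loss direction vs DMSO.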

[8] = CCTE_Shafer_MEA_dev_network_spike_duration_std: CCTE's Neural Network Formation Assay for Standard Deviation of Network Spike Duration, Shafer Lab (AID 2284052);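 note: area under curve of spike duration SD across recording days 5 to 12; hits are decreases in network spike duration SD versus DMSO vehicle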
Outline: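 Rat cortical cultures, 1.5 x 10^5 cells/well, exposed continuously from plating to DIV 12 with media/compound renewal at DIV 5, 9. Spontaneous activity recorded DIV 5/7/9/12, AxIS adaptive spike detector; AUC across days; negative direction vs DMSO.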

[9] = CCTE_Shafer_MEA_dev_per_network_spike_spike_number_mean: CCTE's Neural Network Formation Assay for Mean Number of Spikes in a Network Spike, Shafer Lab (AID 2284053);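 for AC50: fitted as decrease in spikes per network spike relative to DMSO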
Outline: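 Rat cortical primary cultures on 48-well MEA; compound from day 0, re-dosed with full media change DIV 5, 9. Recorded DIV 5, 7, 9, 12; spikes in 0.05 s window at network-spike peak ÷ total network spikes; AUC; loss vs DMSO.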

[10] = CCTE_Shafer_MEA_dev_per_network_spike_spike_percent: CCTE's Neural Network Formation Assay for Percent of Spikes in a Network Spike, Shafer Lab (AID 2284054)
Outline: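 Rat primary cortical neurons were grown on 48-well MEA plates (16 electrodes/well), exposed from plating day 0 through day 12, with treatment renewed on DIV 5 and 9. Percent of spikes within 0.05 s network-spike peaks was measured, summarised as AUC across days 5, 7, 9, 12.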

[11] = CCTE_Shafer_MEA_dev_AB: CCTE's Alamar Blue Assay for Cytotoxicity in the Neural Network Formation Assay, Shafer Lab (AID 2284083; active = hit-call score of the fitted dose curve at least 0.9, where 1 is the maximum;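 note: resazurin reduction fluorescence as viability of cultured neurons; twelve days of exposure from plating with re-dosing on DIV 5 and 9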)
Outline: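 Rat cortical primary cultures, 1.5 x 10^5 cells/well on MEA; continuous compound exposure over 12 days of network development, re-dosed with full medium change DIV 5 and 9. Alamar Blue fluorescence; loss of signal = cytotoxicity vs DMSO baseline.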

[12] = CCTE_Shafer_MEA_dev_mutual_information_norm: CCTE's Neural Network Formation Assay for Mutual Information Normalization, Shafer Lab (AID 2284091);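 for AC50: mutual information between electrodes summarised as area under curve across four recording days; potency is for a decrease in mutual information relative to DMSO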
Outline: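 Primary rat cortical neurons on PEI-coated 48-well MEA plates, 1.5 x 10^5 cells/well, exposed from day 0 through day 12 with re-dosing at DIV 5 and 9. Mutual information between electrodes recorded days 5, 7, 9, 12; trapezoidal AUC, loss-of-signal fit versus DMSO.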

[13] = CCTE_Shafer_MEA_dev_correlation_coefficient_mean: CCTE's Neural Network Formation Assay for Mean Correlation Coefficient, Shafer Lab (AID 2284093);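 for AC50: well mean pairwise spike train correlation integrated as AUC over recording days 5 to 12; potency fitted for loss of correlation relative to DMSO vehicle wells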
Outline: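 Rat cortical cultures, 1.5 x 10^5 cells/well, dosed from day 0 for 12 days. Spontaneous spikes recorded DIV 5/7/9/12; electrode-pair correlation coefficients averaged, AUC taken. Fit in loss direction vs DMSO.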

[14] = system: DIO2 (gene 1734); test: CCTE_GLTED_hDIO2: CCTE's human Deiodinase 2 (DIO2) Inhibition Assay, Great Lakes Toxicology and Ecology Division (GLTED) Lab (AID 2284050; active = hit-call score of the fitted dose curve at least 0.9, where 1 is the maximum)
Outline: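 Cell-free human DIO2 enzyme was incubated with test chemical for 3 h; iodide liberated from substrate was then quantified by the Sandell-Kolthoff reaction (absorbance), run in triplicate. Loss of signal versus DMSO baseline indicated inhibition.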

[15] = system: DIO3 (gene 1735); test: CCTE_GLTED_hDIO3: CCTE's human Deiodinase 3 (DIO3) Inhibition Assay, Great Lakes Toxicology and Ecology Division (GLTED) Lab (AID 2284055; active = hit-call score of the fitted dose curve at least 0.9, where 1 is the maximum;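 note: potency is for inhibition seen as loss of released iodide signal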)
Outline: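 Cell-free assay with human DIO3 enzyme produced by adenovirus expression; enzyme incubated with test chemical for 3 hours. Liberated iodide then measured by Sandell-Kolthoff absorbance; loss of signal versus DMSO baseline indicates inhibition, run in triplicate.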

[16] = CCTE_Shafer_MEA_dev_LDH: CCTE's Lactate Dehydrogenase Assay for Cytotoxicity in the Neural Network Formation Assay, Shafer Lab (AID 2284068; active = hit-call score of the fitted dose curve at least 0.9, where 1 is the maximum;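 note: exposure for twelve days from plating with re-dosing on DIV 5 and 9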)
Outline: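 Rat cortical primary neurons, MEA culture; dosing day 0–12, full medium plus compound exchange DIV 5, 9. Read-out: LDH enzyme activity, spectrophotometric. DMSO = negative control/baseline; signal loss → cytotoxicity.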

[17] = molecular target: Estrogen receptor (Homo sapiens) (UniProt P03372); test: CCTE_Deisenroth_AIME_384WELL_LUC_Shift: CCTE's 384-well Estrogen Receptor Transactivation Assay with AIME metabolic competence data shift (ERTA luciferase; difference in metabolism positive and negative), Deisenroth Lab (AID 2284041);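 note: shift is response with S9 minus without S9 so positive means metabolism raised ER signal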
Outline: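 Chemicals (0.002–200 uM, 10 points) pre-incubated 2 h with alginate-encapsulated induced male Sprague Dawley rat liver S9 or S9-free, then medium applied 24 h to VM7Luc4E2 cells; luciferase. Endpoint is per-concentration difference, S9-positive minus negative.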

[18] = UKN2_HCS_IMR90_neural_migration: University of Konstanz (UKN) Leist Lab Neural Crest Cell Migration Assay in human induced IMR90 Pluripotent Stem Cells (UKN2) (AID 2284204); conditions: actives raise or lower the signal
Outline: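 iPSC-derived IMR90 neural crest cells seeded around stoppers on PLO/laminin/fibronectin; migration started in N2-S medium with EGF/FGF, compounds added after 24 h for 24 h. Migration into cell-free area imaged after calcein-AM/Hoechst staining; bidirectional fit versus DMSO.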

Measured: AC50

Estrogen receptor (Homo sapiens), sequence (P03372 whole entry, looked up): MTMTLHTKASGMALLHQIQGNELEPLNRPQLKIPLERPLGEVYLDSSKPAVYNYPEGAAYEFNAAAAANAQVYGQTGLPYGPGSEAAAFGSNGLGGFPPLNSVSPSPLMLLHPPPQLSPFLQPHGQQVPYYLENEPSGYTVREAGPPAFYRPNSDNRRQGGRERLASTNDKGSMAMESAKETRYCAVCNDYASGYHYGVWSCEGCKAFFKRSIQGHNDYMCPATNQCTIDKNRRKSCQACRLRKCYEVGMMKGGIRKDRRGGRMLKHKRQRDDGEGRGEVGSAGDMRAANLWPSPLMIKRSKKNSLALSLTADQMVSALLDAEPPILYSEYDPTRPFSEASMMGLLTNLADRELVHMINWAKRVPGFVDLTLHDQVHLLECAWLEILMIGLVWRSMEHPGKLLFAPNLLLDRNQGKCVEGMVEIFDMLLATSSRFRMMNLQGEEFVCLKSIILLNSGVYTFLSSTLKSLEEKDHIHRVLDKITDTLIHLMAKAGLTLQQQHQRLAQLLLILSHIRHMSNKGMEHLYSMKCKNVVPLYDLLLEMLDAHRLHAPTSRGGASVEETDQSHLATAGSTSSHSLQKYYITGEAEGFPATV

CCCCc1oc2ccccc2c1C(=O)c1cc(I)c(OCCN(CC)CC)c(I)c1
inactive: [1] | [2]

O=C(F)C(F)(F)C(F)(F)C(F)(F)C(F)F
not listed: [1] | [2] | [14] | [15] | [16] | [17] | [18]
inactive: all other assays above

CCCCCCCCCCCCOS(=O)(=O)O
active: [14] 101 µM | [15] 99.6 µM

O=P(O)(O)CCC(F)(F)C(F)(F)C(F)(F)C(F)(F)C(F)(F)C(F)(F)F
not listed: [1] | [2] | [4] | [14] | [15] | [17] | [18]
inactive: all other assays above

CCCCCCCCCCCCOC(=O)c1cc(O)c(O)c(O)c1
active: [14] 82 µM | [15] 6.66 µM
inactive: [17]

CN(C)CCOC(c1ccccc1)c1ccccc1
active: [4] 4.33 µM | [7] 10 µM | [10] 14 µM | [13] 15.5 µM
not listed: [14] | [15] | [16] | [17] | [18]
inactive: all other assays above

O=C1NS(=O)(=O)c2ccccc21
not listed: [1] | [11] | [14] | [15] | [17] | [18]
inactive: all other assays above

COC(=O)C(F)(F)C(F)(F)C(F)(F)C(F)(F)C(F)(F)F
inactive: [3] | [5] | [6] | [7] | [8] | [9] | [10] | [12] | [13]

OCC(F)(F)C(F)(F)C(F)(F)C(F)(F)C(F)(F)C(F)(F)C(F)(F)C(F)(F)C(F)(F)C(F)(F)C(F)(F)F
active: [4] 6.73 µM | [5] 26.4 µM | [7] 6.13 µM | [9] 6.63 µM | [10] 9.08 µM | [16] 9.45 µM | [11] 18.9 µM | [12] 4.61 µM | [13] 8.06 µM
inactive: [3] | [4] | [5] | [6] | [7] | [8] | [9] | [10] | [16] | [11] | [12] | [13]

CCCCCCCCCCCC
active: [14] 24.5 µM | [15] 22.7 µM
inactive: [2]

CC(C)c1c(C(=O)Nc2ccccc2)c(-c2ccccc2)c(-c2ccc(F)cc2)n1CC[C@@H](O)C[C@@H](O)CC(=O)O
inactive: [18]
active: [3] 0.00894 µM | [4] 0.00922 µM | [5] 0.00832 µM | [6] 0.00722 µM | [7] 0.00474 µM | [8] 0.00268 µM | [9] 0.00816 µM | [10] 0.00821 µM | [16] 0.00148 µM | [11] 0.0258 µM | [12] 0.00793 µM | [13] 0.00805 µM

O=CC(F)(F)C(F)(F)C(F)(F)F
not listed: [1] | [2] | [14] | [15] | [16] | [17] | [18]
inactive: all other assays above

Cc1cc(Cc2cc(C)cc(C(C)(C)C)c2O)c(O)c(C(C)(C)C)c1
inactive: [17]
active: [14] 97.6 µM | [15] 14.2 µM

N=C(N)c1ccc(OCCCCCOc2ccc(C(=N)N)cc2)cc1
inactive: [1] | [2]

Oc1ccc(Cc2ccccc2O)cc1
inactive: [1] | [2]

O=C(CC(=O)C(F)(F)C(F)(F)C(F)(F)F)c1cccs1
active: [4] 8.13 µM | [5] 5.43 µM | [7] 7.7 µM | [9] 3.72 µM | [10] 3.48 µM | [16] 8.63 µM | [11] 9.02 µM | [13] 7.75 µM
inactive: [3] | [6] | [8] | [12]

O=P(O)(O)CCC(F)(F)C(F)(F)C(F)(F)C(F)(F)C(F)(F)C(F)(F)C(F)(F)C(F)(F)F
inactive: [3] | [6] | [8]
active: [4] 2.39 µM | [5] 8.6 µM | [14] 146 µM | [7] 7.74 µM | [9] 4.23 µM | [10] 5.38 µM | [16] 8.87 µM | [11] 8.79 µM | [12] 4.31 µM | [13] 6.27 µM

CCCCc1ccc2ccccc2c1S(=O)(=O)O
inactive: [17]

O=C(F)C(F)(F)C(F)(F)C(F)(F)C(=O)F
not listed: [1] | [2] | [14] | [15] | [16] | [17] | [18]
inactive: all other assays above

C=CC(F)(F)C(F)(F)C(F)(F)C(F)(F)F
not listed: [1] | [2] | [14] | [15] | [16] | [17] | [18]
inactive: all other assays above
